We go through 81 molecules from ChEMBL document CHEMBL4513216, “Probing the Open Global Health Chemical Diversity Library for Multistage-Active Starting Points for Next-Generation Antimalarials” (ACS Infect Dis, 2020).

Screen size: about 69,000 compounds; about 8,600 (12%) showed an effect of 50% or more. The sample holds strong results, similar compounds and a random draw of the others, so the mix is not that of the screen.

The test relates to Plasmodium berghei. The test is described as follows: Screen against P. berghei liver stage (PbLuc), transformed with Luciferase, at 10uM. The format is functional, HepG2. The settings on record: tested at 10 uM.
With `N#CC1(NC(=O)c2ccc(-c3nc(C4CC4)n[nH]3)cc2)CCSC1` (stereo unspecified), the INHIBITION was found to be 22%. As to `COCCN1C[C@@H]2CN(c3cnccn3)C[C@@H]2C1=O`, the INHIBITION is listed as 14%.

With `CCc1nc(C)c(CN2CCN(c3ncnc4scc(C)c34)CC2)[nH]1`, the INHIBITION worked out at 30.5%. For the molecule `COc1ccc(CN2CCc3c(CNC(=O)CC#N)nn(C)c3C2)cc1`, the INHIBITION was determined as 29.8%. Turning to `COC[C@@]12CCO[C@@H]1CCN(Cc1ccccc1OC)C2`, the INHIBITION amounted to 51.2%.

On to `CNC(=O)CCc1cc(C)nc(C2CCN(c3cnccn3)CC2)c1`, for which the INHIBITION is 34.65%. The result for `CNC1CCN(C2CCN(c3ccc(-c4ccco4)cc3)CC2)CC1` reads 49%; that for `CC(=O)N1CC2(CCN(C(=O)c3ccc4c(c3)OCCO4)CC2)C1`, -38.1%; that for `COc1cccc(C2(CNC(C)c3nnc(C)o3)CCCC2)c1` (stereo unspecified), 3.03%.

In the case of `O=C(C[C@@H]1COC[C@H]2CN(Cc3ccc(F)cc3)C[C@@H]12)N1CCCC1`, the INHIBITION stood at -21.1%.

Regarding `CC(C)N1CCC2(CC1)CC(NCc1ccccn1)c1ccccc1O2` (stereo unspecified), the INHIBITION is listed as 7.31%.

Regarding `CC(C)c1sc(Cl)nc1C(=O)N1CCN(Cc2ccccc2)CC1`, the INHIBITION turned out to be 10.9%. With `CC(C)c1cc(C(=O)NCCN2CCCCC2CO)on1` (stereo unspecified), the INHIBITION is 15%. For `O=C(CC1CC1)N1CCc2ncc(CN3CCOCC3)n2CC1`, the INHIBITION worked out at 42.7%.

`Cc1cnn(CC2CN(c3ccc(C#N)cn3)CCO2)c1` (stereo unspecified): the INHIBITION was 21%.

`Cc1ccccc1C1CCCN1Cc1nc2c(cnn2C)c(=O)[nH]1` (stereo unspecified): the INHIBITION stood at -52.5%. Turning to `NCC(c1ccc(Cl)cc1)N1CCc2sccc2C1` (stereo unspecified), the INHIBITION stood at 71.2%. As for `CCOCC(=O)N1CC[C@H]2OCC[C@@]2(COc2ncccc2F)C1`, the INHIBITION amounted to -23.4%. In the case of `CCN(Cc1noc(C(C)(C)C)n1)Cc1ccc(C#N)cc1F`, the INHIBITION came to 28%. As for `CS(=O)(=O)c1cc(Cl)cnc1C1CCCN(C(=O)C2CCOCC2)C1` (stereo unspecified), the INHIBITION worked out at 30.65%.

On to `CCc1nc(C2CCCN(c3ncc(Br)cn3)C2)no1` (stereo unspecified), for which the INHIBITION came out at 31.7%. Turning to `CCN(C)c1ncnc2c1CCN(Cc1ccc(F)cc1)CC2`, the INHIBITION was 22.5%. On to `O=C(c1ccccc1)N1CCCC2(CCN2Cc2cccc(F)c2)C1` (stereo unspecified), for which the INHIBITION came out at 61.1%. For the molecule `CCc1ccc(CNC[C@H]2C[C@@H](CO)N(C)[C@H]2c2ccccc2F)o1`, the INHIBITION came out at -3.96%. Take `Cc1cccc(N2N=C(C(=O)NC(C)Cc3ccco3)CCC2=O)c1` (stereo unspecified): the INHIBITION was 32%. Consider `CCNC(=O)[C@@H]1C[C@@H](NC(=O)Cc2ccccn2)CN1CCCSC`, for which the INHIBITION turned out to be 41.8%. The result for `CC(=O)Nc1nc(C(=O)N2CCCC(n3ccnc3C)C2)cs1` (stereo unspecified) reads 0.411%; that for `C[S+]([O-])c1cccc(NC(=O)N[C@H](CCO)c2ccccc2)c1` (stereo partly specified), 11.5%. `Cc1nc(Nc2cnccn2)cc(C2CCCN2)n1` (stereo unspecified): the INHIBITION is 34.9%. On to `COc1cc(N2CCN(CC3CC3)c3nc(C)ccc3C2)ncn1`, for which the INHIBITION is recorded as 69.3%. Take `CN(C)C1CC2(CCN(C(=O)c3csnn3)CC2)c2ccccc21` (stereo unspecified): the INHIBITION amounted to -22.1%. With `CCSc1ccccc1C(=O)NCCN1CCC(c2cccs2)CC1`, the INHIBITION was found to be 38%.

As for `CC(C)(NCCCOc1ccc(C#N)cc1)c1nccs1`, the INHIBITION came out at 53.8%. For the molecule `Cc1cnn(CC2CCN(CC(O)COc3ccccc3)CC2)c1` (stereo unspecified), the INHIBITION is 14.5%. As to `Cc1nc(C)c(CCNC(Cc2ccncc2)C(F)(F)F)s1` (stereo unspecified), the INHIBITION was found to be 48.5%. The figure for `CN(Cc1cccnc1)C1CC2(CCN(Cc3cccnc3)CC2)C1` is 70.7%.

Regarding `COCC(=O)N1CCCn2c(CN3CCCC3=O)nnc2C1`, the INHIBITION is reported as -15.6%. Take `c1cncc(CN2CCOC(c3ncn4c(C5CC5)cccc34)C2)c1` (stereo unspecified): the INHIBITION came to 14.2%. In the case of `COCCCN(Cc1ccccn1)S(=O)(=O)Cc1ccccc1`, the INHIBITION turned out to be 46.1%. Turning to `CCNc1cc2c(nn1)CCN(C(=O)CCc1c(C)noc1Cl)C2`, the INHIBITION came to 0.411%. For `Cc1ncc(CN2CCOCC2)c2cc(C(=O)c3ccc(Br)cc3)oc12`, the INHIBITION amounted to -21.8%.

As for `CCN(Cc1cccc2c1OCO2)C(=O)Nc1ccccn1`, the INHIBITION is listed as -67.3%. Regarding `CC(C)CN1CCC2(C=C(C(=O)NC3CC3)c3ccccc32)CC1`, the INHIBITION is reported as 27.2%. The result for `Cn1cccc1C(=O)N1CCC2(CCCN(CC3CCC3)C2=O)C1` (stereo unspecified) reads 53.6%; that for `CCS(=O)(=O)N1CCO[C@H]2[C@H](OCCCn3cccn3)CC[C@@H]21`, -0.182%.

On to `NC(=O)CN1CCCC(CCCc2ccccn2)(C(N)=O)C1` (stereo unspecified), for which the INHIBITION is -0.902%. For the molecule `Cn1cc(CN2CCc3ccc(=O)n(Cc4ccncc4)c3CC2)cn1`, the INHIBITION is reported as 20.6%. Consider `O=C1CCC(=O)N1c1nn(Cc2c(F)cccc2Cl)cc1Cl`, for which the INHIBITION is listed as 24.8%. For the molecule `CC(=O)Nc1nc(C(=O)NCc2ccc(N3CCCC3)nc2)cs1`, the INHIBITION was found to be 13.3%. For `Cc1ccc(CN2CC[C@H]3C[C@H](c4nc(C5CC5)cs4)O[C@@H]3C2)o1`, the INHIBITION is reported as 21.3%. As for `C=C(C)COc1cccc(CNCCc2c[nH]cn2)c1`, the INHIBITION is 29.1%. Regarding `Cc1nc(CN2CCc3ncnc(C4CCOC4)c3CC2)cs1` (stereo unspecified), the INHIBITION is on record as -33%. The figure for `O=C(c1cc2cc(F)ccc2[nH]1)N1CCC(Nc2cccnn2)CC1` is 22.3%; for `Cn1cc(C(=O)N2CCC(c3ncc[nH]3)CC2)cn1` it is 14%; for `CC1CN(CC(=O)NCCc2ccncc2)Cc2ccccc2O1` (stereo unspecified) it is 60.9%.

Regarding `CC(=O)N1CCCC1C(=O)NCCOc1c(C)cccc1C` (stereo unspecified), the INHIBITION is on record as -57.4%. In the case of `CC(=O)NCCCNC(=O)N1CCN(c2cc(F)ccc2F)CC1`, the INHIBITION is reported as -15%. As to `O=C(NCCc1ccccc1)NCC(O)c1cccc(F)c1` (stereo unspecified), the INHIBITION is listed as -27%. Take `CCCC1CCCN(C(=O)Nc2cccnc2OC)CC1` (stereo unspecified): the INHIBITION stood at 81.6%.

`COc1ncccc1CNC(=O)N1CCC(CNC(C)=O)CC1`: the INHIBITION is reported as 0.266%. Regarding `CCN1CCCC12CCN(C(=O)c1ccsc1)CC2`, the INHIBITION is recorded as 36.9%.

With `O=C(c1cn(-c2ccccc2)nn1)N1CCOCC(O)C1` (stereo unspecified), the INHIBITION is -28.1%. Regarding `CN(C)c1ncccc1NC(=O)C1CN(Cc2ccccc2)CCO1` (stereo unspecified), the INHIBITION amounted to 85.1%. For `CN(CC(N)=O)C(=O)c1csc(Br)c1`, the INHIBITION was -5.1%. As to `CC(CNS(N)(=O)=O)c1ccc(F)c(F)c1` (stereo unspecified), the INHIBITION worked out at 31.1%. The result for `CS(=O)(=O)N1CC2(CCN(CC3CCCCC3)C2)Cc2ccccc21` (stereo unspecified) reads 48.2%.

Consider `O=C1NCCN2CCN(Cc3ccc(Cl)c(Cl)c3)CC12` (stereo unspecified), for which the INHIBITION is listed as 52.2%. As for `Cn1nc(C(=O)NCc2ccc(F)cc2)c2c1CCS(=O)(=O)C2`, the INHIBITION was 21.7%.

As for `O=C(NC[C@]12COC[C@H]1CN(Cc1ccco1)C2)c1ccccc1`, the INHIBITION is recorded as 54.7%.

On to `O=c1c2cnc(N3CCCCC3)nc2ccn1Cc1ccco1`, for which the INHIBITION is reported as -33.7%. As to `CC(C)NC(=O)C1(Cc2ccccc2-c2cccs2)CCNC1` (stereo unspecified), the INHIBITION was 41.2%.

Consider `COc1cc(NC(=O)C2CC(=O)N(c3cccc(F)c3)C2)ncn1` (stereo unspecified), for which the INHIBITION stood at 6.34%. Turning to `CCOc1cc(NC(=O)N(C)Cc2ncnn2C)ccc1C`, the INHIBITION worked out at 50.1%. On to `Cc1nc(CN2CCN(C)C(=O)C23CCN(C(C)C)CC3)cs1`, for which the INHIBITION stood at 32.5%. `CN1CCN(S(=O)(=O)c2cccc(F)c2)Cc2cccnc21`: the INHIBITION was determined as 65.7%. On to `O=C(CC1CCCC1)Nc1ccc(-n2cc(Br)cn2)nc1`, for which the INHIBITION is given as 24.8%.

For the molecule `Cc1cc(CNC2CCCN(c3cccnn3)C2)no1` (stereo unspecified), the INHIBITION was found to be 11.8%. For `C[C@@H]1CN(C(=O)c2cccc(F)c2)C[C@]12CCN(c1ccsc1)C2=O`, the INHIBITION worked out at 50.9%. Consider `O=C1[C@@H]2CCN(Cc3ccoc3)C[C@@H]2OCCN1c1cccnc1`, for which the INHIBITION was 54.4%.

As to `CCN1CCOC(CNCc2ccccc2OCc2ccncc2)C1` (stereo unspecified), the INHIBITION was 19.5%. Turning to `CN(C)C(CNC(=O)NCCOc1ccccc1)c1ccco1` (stereo unspecified), the INHIBITION was -90.7%.
